Compound activity from PubChem.
RPL19A TOR yeast: RPL19A-GFP expression modulators in yeast, primary screen, cell-based, S. cerevisiae, multiplex flow cytometry, MLPCN; S. cerevisiae RPL19A-GFP strain, 3 h; hits give low values; percent response vs DMSO, % at 10 µM; 0.3% of 330,000 active; AID 2025, 2009;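 active = percent response vs DMSO below 50%; inconclusive = fewer than 70 events counted for the yeast strain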;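 note: median channel GFP fluorescence of the barcoded RPL19A-GFP strain; lower means less RPL19A-GFP as with rapamycin TOR inhibition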
CIT2-GFP yeast: modulators of CIT2-GFP expression in yeast, primary screen, S. cerevisiae, GFP fusion, multiplex flow cytometry, MLPCN library; S. cerevisiae CIT2-GFP strain, 3 h; 100 means same as DMSO wells; GFP response vs DMSO, % at 10 µM; 0.065% of 320,000 active; AID 2029, 2009;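 active = GFP response relative to DMSO above a set limit, near the screen mean plus 3 SD, cut at about 150% in these data; inconclusive = Fewer than 70 cells measured for a yeast strain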;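 note: ratio of well median GFP fluorescence to mean of DMSO wells on the plate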
MEP2 TOR yeast: modulators of MEP2-GFP levels in yeast, primary screen, S. cerevisiae, multiplex flow cytometry, MLPCN library. S. cerevisiae MEP2-GFP strain, 3 h; 100% = DMSO control level. 0.51% of 330,000 active. GFP response vs DMSO, % at 10 µM;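 active = GFP response versus DMSO above a set limit, roughly screen mean plus 3 SD, cut at about 180% in these data; inconclusive = fewer than 70 cells counted for a yeast strain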;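 note: median GFP fluorescence of the barcode-gated MEP2-GFP cells per well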
LAP4 TOR yeast: modulators of LAP4-GFP expression in yeast, primary screen, S. cerevisiae, multiplex flow cytometry, MLPCN library. 0.34% of 320,000 active. 3 h; median GFP as percent of DMSO wells. GFP response vs DMSO, % at 10 µM. AID 2023, 2009;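 active = GFP response vs DMSO above a set limit, about the screen mean plus 3 SD, cut at about 150% in these data; inconclusive = under 70 cell events counted for the yeast strain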
AGP1 TOR yeast: modulators of AGP1-GFP expression in yeast TOR pathway, primary screen, cell-based, multiplex flow cytometry, S. cerevisiae, MLPCN library. AID 2066, 2009. 3 h; GFP as percent of DMSO wells. GFP response vs DMSO, % at 10 µM. 0.02% of 320,000 active;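 active = GFP response relative to DMSO above a set limit, near screen average plus 3 SD, cut at about 150% in these data; inconclusive = fewer than 70 cells counted for the yeast strain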;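 note: median GFP channel fluorescence of the gated AGP1 strain per well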
Of the large screens only hits and unclear results are named; the others gave an inactive call; [ ] = remark or other dose. Most compounds without a hit are left out; they make up all but 0.92% or so of the library.

O=C(Nc1nccs1)C1CCCN1S(=O)(=O)c1ccc(F)cc1 (stereo unspecified)	CIT2-GFP yeast 172
O=C(O)c1ccc(N2C(=O)CC(N3CCN(c4cccc(C(F)(F)F)c4)CC3)C2=O)cc1 (stereo unspecified)	RPL19A TOR yeast 39[may fluoresce violet], CIT2-GFP yeast inconclusive, MEP2 TOR yeast 603[may fluoresce violet], AGP1 TOR yeast inconclusive
Cc1ccccc1N1C(=O)c2sc3nc4c(c(=O)n3c2C1=O)CCC4	LAP4 TOR yeast 161
COc1ccc(Cl)cc1N(CC(=O)N1CCCC1)S(=O)(=O)c1ccc(C)cc1	RPL19A TOR yeast 47[may fluoresce violet], CIT2-GFP yeast inconclusive, MEP2 TOR yeast 216[may fluoresce violet], AGP1 TOR yeast inconclusive
CCOc1ccccc1NC(=O)NCc1cccnc1	RPL19A TOR yeast 18[may fluoresce violet], CIT2-GFP yeast inconclusive, MEP2 TOR yeast 271[may fluoresce violet], AGP1 TOR yeast inconclusive
CCN(CC)c1ccc2cc(-c3nc4ccccc4n3C)c(=O)oc2c1	none
CCc1c(O)nc(SCC(=O)NCc2ccco2)[nH]c1=O	RPL19A TOR yeast 39[may fluoresce violet], CIT2-GFP yeast inconclusive, MEP2 TOR yeast 678[may fluoresce violet], LAP4 TOR yeast 204[may fluoresce violet]
O=c1oc(-c2cccc(Cl)c2)nc2c1cnn2-c1ccccc1	CIT2-GFP yeast inconclusive, MEP2 TOR yeast 208[may fluoresce violet]
C=C(C)[C@H]1CC=C(C)/C(=N/NC(=O)CNc2ccccc2OC)C1	RPL19A TOR yeast 31[may fluoresce violet], CIT2-GFP yeast inconclusive, MEP2 TOR yeast 223[may fluoresce violet], AGP1 TOR yeast inconclusive
CNC(=O)c1c(O)c2cccc3c2n(c1=O)CCC3	none
Cc1cccc(-c2nc(CS(=O)CC(=O)NC3CCCC(C)C3C)c(C)o2)c1 (stereo unspecified)	none
Cc1onc(-c2c(F)cccc2Cl)c1C(=O)Nc1cccc(S(=O)(=O)N2CCOCC2)c1	none
COc1ccc(/C=N/Nc2nnc(C)n2N)cc1OC	none
CC1C2=C(CC(C)(C)CC2=O)NC2=C1C(=O)CC(C)(C)C2	RPL19A TOR yeast 43[may fluoresce violet], CIT2-GFP yeast inconclusive
O=S1(=O)N=C2CCCCCN2C(c2ccc(F)cc2)N1 (stereo unspecified)	RPL19A TOR yeast 17[may fluoresce violet], CIT2-GFP yeast inconclusive, MEP2 TOR yeast 192[may fluoresce violet], AGP1 TOR yeast inconclusive
COc1ccccc1-c1nnc(NC(=O)c2ccc3c(c2)OCO3)s1	MEP2 TOR yeast 272
Oc1c(C(Nc2cccc(C(F)(F)F)c2)c2cccnc2)ccc2cccnc12 (stereo unspecified)	none
CCN(C[C@H]1N[C@@](Cc2ccccc2)(C(=O)OC)[C@H]2C(=O)N(C)C(=O)[C@@H]12)C(=O)C1CCCCC1	none
CC1(C)CC(=O)/C(=C(\O)c2ccccc2)C(=NCCO)C1	RPL19A TOR yeast 38[may fluoresce violet], CIT2-GFP yeast inconclusive, MEP2 TOR yeast 206[may fluoresce violet]
CSCC[C@H](NC(=O)c1ccc(Br)o1)c1nnc2ccccn12	RPL19A TOR yeast 42[may fluoresce violet], CIT2-GFP yeast inconclusive
CCOc1cc(N2CCOCC2)c(OCC)cc1NC(=O)C(NC(=O)c1ccco1)C(C)C (stereo unspecified)	MEP2 TOR yeast 269 (no result: RPL19A TOR yeast)
COc1ccccc1-c1sc2ccccc2c1C#Cc1ccc(N(C)C)cc1	none
Cc1ccc(S(=O)(=O)N2CCCC(C(=O)NCC3CCCO3)C2)cc1 (stereo unspecified)	CIT2-GFP yeast inconclusive, MEP2 TOR yeast 274[may fluoresce violet]
Clc1ccc(-c2csc(N/N=C/c3ccco3)n2)cc1	RPL19A TOR yeast 26[may fluoresce violet], CIT2-GFP yeast inconclusive, MEP2 TOR yeast 596[may fluoresce violet], AGP1 TOR yeast inconclusive
O=c1c(-c2cccc([N+](=O)[O-])c2)[n+]([O-])c2ccccc2n1O	none
Fc1ccc(-c2nnc(Cc3ccc(Cl)cc3)o2)cc1	LAP4 TOR yeast 190
CSCc1ccc(C(=O)N2CCC(CCC(=O)N(C)Cc3ccccc3)CC2)o1	none
Cc1ccc(SCC(=O)NNC(=O)CCS(=O)(=O)c2ccccc2)cc1	none
Cc1cc(-c2n[nH]c(=S)n2/N=C/C(Cl)=C/c2ccccc2)n[nH]1	none
CN(C)c1c2ccccc2nc2c(F)c(F)c(F)c(F)c12	CIT2-GFP yeast inconclusive, MEP2 TOR yeast 188[may fluoresce violet], AGP1 TOR yeast inconclusive
CCCCNC(=O)n1c(SC)nc2ccccc21	CIT2-GFP yeast inconclusive, MEP2 TOR yeast 379[may fluoresce violet]
CCN(CC(=O)Nc1ccccc1C(F)(F)F)CC(=O)NC1CC1	none
COc1cccc(N=CC2=C(O)CCCC2=O)c1	none
CCOC(=O)C1CCN(S(=O)(=O)c2cccc(-c3cn4cc(C)ccc4n3)c2)CC1	RPL19A TOR yeast 46[may fluoresce violet], CIT2-GFP yeast inconclusive, MEP2 TOR yeast 373[may fluoresce violet], AGP1 TOR yeast inconclusive
OC(CNCc1ccccc1)(c1ccccc1)c1ccccc1	CIT2-GFP yeast inconclusive, MEP2 TOR yeast 211[may fluoresce violet]
CC(C)(C)c1ccc(C(=O)NCCC(=O)Nc2cc(Cl)ccc2N2CCOCC2)cc1	none
COc1ccccc1CNC(=O)CCNS(=O)(=O)c1ccc2[nH]c(=O)oc2c1	none
Cc1ccccc1CNc1nnnn1C	RPL19A TOR yeast 50[may fluoresce violet], CIT2-GFP yeast inconclusive, AGP1 TOR yeast inconclusive
O=c1oc(-c2ccccc2F)nc2c1cnn2-c1ccccc1	none
Cc1cccc(-n2nnc(C(=O)NCc3ccco3)c2N)c1	RPL19A TOR yeast 18[may fluoresce violet], CIT2-GFP yeast inconclusive, MEP2 TOR yeast inconclusive, LAP4 TOR yeast inconclusive, AGP1 TOR yeast inconclusive
COc1ccccc1NC(=O)c1cc(S(=O)(=O)NC2CCCC2)ccc1F	RPL19A TOR yeast 39[may fluoresce violet], CIT2-GFP yeast inconclusive, MEP2 TOR yeast 266[may fluoresce violet], AGP1 TOR yeast inconclusive
CC(=O)Nc1ccc(S(=O)(=O)NC(CC(=O)NCCC2=CCCCC2)C(C)C)cc1 (stereo unspecified)	MEP2 TOR yeast 211, LAP4 TOR yeast 282, AGP1 TOR yeast 152
CCC(C)c1ccc(N(C(=O)c2ccco2)C(C(=O)NC2CCCC2)c2cccnc2)cc1 (stereo unspecified)	CIT2-GFP yeast inconclusive, MEP2 TOR yeast 271[may fluoresce violet]
Cc1ccnc(NS(=O)(=O)c2cccc([N+](=O)[O-])c2)c1	none
O=C(Nc1ccc(Cc2nc3ccccc3s2)cc1)c1ccncc1	none
COc1cc(/C=C2/SC(=S)N(Cc3ccccc3)C2=O)ccc1O	none
O=C(Nc1ccccc1)O/N=C/c1ccncc1	none
COc1ccc(S(=O)(=O)N2CCC(C(=O)NCCC(=O)NCc3ccccc3OC)CC2)cc1	none
CN1C(=O)/C(=C/c2ccc(-c3ccccc3[N+](=O)[O-])o2)SC1=Nc1ccc(Cl)c(C(=O)O)c1	RPL19A TOR yeast 41[may fluoresce violet], CIT2-GFP yeast inconclusive, AGP1 TOR yeast inconclusive
O=C1OC(c2ccccc2)c2ccccc21 (stereo unspecified)	none
COc1ccc(CNC(=O)c2c(O)c3cccc4c3n(c2=O)CCC4)cc1OC	RPL19A TOR yeast 38[may fluoresce violet], CIT2-GFP yeast inconclusive, MEP2 TOR yeast 295[may fluoresce violet] (no result: AGP1 TOR yeast)
CC(=O)Nc1ccc(NC(=O)C(C)OC(=O)CC23CC4CC(CC(Br)(C4)C2)C3)cc1 (stereo unspecified)	none
Cc1cc([N+](=O)[O-])ccc1NC(=O)c1cccc(NC(=O)C(C)C)c1	CIT2-GFP yeast inconclusive, MEP2 TOR yeast 191[may fluoresce violet], AGP1 TOR yeast inconclusive
